Measured values: the supplement of paper PMC11001985
A number with no mark means an inactive call.

compound: C#CCNC(=O)CCSSCCC(=O)NCCc1ccc(C=O)c(C=O)c1; assay: lysine labeling ratio R10:1 (500 µM / 50 µM probe), SILAC-ABPP in living cells; higher = lower intrinsic lysine reactivity toward the probe, active = 2 or less; conditions: HeLa; probe concentrations 500 vs 50 µM
Procedure, shortened: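 Each lysine carries an R value: the filtered median of MS1 peptide ratios of high probe to low probe, with the median then taken over forward and reverse replicates. These came from living SILAC light and heavy HeLa cells in PBS at room temperature labelled with an alkyne-tagged, disulfide-linked lysine probe at 500 µM or 50 µM, in forward and reverse swaps. The lysates were mixed, clicked to biotin-azide, trypsin-digested, captured on neutravidin, released by DTT, alkylated and run by LC-MS/MS on a TIMS-TOF Pro. The highest value allowed is 20.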

Chain of UniProt O14495 (O14495 whole entry): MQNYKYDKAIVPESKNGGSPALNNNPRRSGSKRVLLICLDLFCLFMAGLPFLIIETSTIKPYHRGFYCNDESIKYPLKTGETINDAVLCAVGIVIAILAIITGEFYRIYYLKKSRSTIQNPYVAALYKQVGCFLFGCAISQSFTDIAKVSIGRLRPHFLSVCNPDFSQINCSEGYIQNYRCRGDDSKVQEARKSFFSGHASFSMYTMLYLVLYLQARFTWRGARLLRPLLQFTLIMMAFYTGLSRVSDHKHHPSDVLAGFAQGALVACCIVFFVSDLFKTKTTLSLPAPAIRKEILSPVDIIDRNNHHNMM
Chain of UniProt P15509 (P15509 whole entry): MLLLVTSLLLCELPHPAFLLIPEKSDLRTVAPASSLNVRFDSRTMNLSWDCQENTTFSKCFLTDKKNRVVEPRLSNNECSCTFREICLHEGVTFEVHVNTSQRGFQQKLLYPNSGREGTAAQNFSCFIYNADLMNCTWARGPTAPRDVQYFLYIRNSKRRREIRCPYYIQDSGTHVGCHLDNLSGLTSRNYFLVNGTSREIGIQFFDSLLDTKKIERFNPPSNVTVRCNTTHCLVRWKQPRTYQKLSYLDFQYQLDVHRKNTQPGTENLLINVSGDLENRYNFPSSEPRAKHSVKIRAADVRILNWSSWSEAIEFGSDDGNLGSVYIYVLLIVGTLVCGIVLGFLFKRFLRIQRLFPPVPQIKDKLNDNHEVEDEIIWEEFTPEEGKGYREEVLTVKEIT
Chain of UniProt O15230 (O15230 whole entry): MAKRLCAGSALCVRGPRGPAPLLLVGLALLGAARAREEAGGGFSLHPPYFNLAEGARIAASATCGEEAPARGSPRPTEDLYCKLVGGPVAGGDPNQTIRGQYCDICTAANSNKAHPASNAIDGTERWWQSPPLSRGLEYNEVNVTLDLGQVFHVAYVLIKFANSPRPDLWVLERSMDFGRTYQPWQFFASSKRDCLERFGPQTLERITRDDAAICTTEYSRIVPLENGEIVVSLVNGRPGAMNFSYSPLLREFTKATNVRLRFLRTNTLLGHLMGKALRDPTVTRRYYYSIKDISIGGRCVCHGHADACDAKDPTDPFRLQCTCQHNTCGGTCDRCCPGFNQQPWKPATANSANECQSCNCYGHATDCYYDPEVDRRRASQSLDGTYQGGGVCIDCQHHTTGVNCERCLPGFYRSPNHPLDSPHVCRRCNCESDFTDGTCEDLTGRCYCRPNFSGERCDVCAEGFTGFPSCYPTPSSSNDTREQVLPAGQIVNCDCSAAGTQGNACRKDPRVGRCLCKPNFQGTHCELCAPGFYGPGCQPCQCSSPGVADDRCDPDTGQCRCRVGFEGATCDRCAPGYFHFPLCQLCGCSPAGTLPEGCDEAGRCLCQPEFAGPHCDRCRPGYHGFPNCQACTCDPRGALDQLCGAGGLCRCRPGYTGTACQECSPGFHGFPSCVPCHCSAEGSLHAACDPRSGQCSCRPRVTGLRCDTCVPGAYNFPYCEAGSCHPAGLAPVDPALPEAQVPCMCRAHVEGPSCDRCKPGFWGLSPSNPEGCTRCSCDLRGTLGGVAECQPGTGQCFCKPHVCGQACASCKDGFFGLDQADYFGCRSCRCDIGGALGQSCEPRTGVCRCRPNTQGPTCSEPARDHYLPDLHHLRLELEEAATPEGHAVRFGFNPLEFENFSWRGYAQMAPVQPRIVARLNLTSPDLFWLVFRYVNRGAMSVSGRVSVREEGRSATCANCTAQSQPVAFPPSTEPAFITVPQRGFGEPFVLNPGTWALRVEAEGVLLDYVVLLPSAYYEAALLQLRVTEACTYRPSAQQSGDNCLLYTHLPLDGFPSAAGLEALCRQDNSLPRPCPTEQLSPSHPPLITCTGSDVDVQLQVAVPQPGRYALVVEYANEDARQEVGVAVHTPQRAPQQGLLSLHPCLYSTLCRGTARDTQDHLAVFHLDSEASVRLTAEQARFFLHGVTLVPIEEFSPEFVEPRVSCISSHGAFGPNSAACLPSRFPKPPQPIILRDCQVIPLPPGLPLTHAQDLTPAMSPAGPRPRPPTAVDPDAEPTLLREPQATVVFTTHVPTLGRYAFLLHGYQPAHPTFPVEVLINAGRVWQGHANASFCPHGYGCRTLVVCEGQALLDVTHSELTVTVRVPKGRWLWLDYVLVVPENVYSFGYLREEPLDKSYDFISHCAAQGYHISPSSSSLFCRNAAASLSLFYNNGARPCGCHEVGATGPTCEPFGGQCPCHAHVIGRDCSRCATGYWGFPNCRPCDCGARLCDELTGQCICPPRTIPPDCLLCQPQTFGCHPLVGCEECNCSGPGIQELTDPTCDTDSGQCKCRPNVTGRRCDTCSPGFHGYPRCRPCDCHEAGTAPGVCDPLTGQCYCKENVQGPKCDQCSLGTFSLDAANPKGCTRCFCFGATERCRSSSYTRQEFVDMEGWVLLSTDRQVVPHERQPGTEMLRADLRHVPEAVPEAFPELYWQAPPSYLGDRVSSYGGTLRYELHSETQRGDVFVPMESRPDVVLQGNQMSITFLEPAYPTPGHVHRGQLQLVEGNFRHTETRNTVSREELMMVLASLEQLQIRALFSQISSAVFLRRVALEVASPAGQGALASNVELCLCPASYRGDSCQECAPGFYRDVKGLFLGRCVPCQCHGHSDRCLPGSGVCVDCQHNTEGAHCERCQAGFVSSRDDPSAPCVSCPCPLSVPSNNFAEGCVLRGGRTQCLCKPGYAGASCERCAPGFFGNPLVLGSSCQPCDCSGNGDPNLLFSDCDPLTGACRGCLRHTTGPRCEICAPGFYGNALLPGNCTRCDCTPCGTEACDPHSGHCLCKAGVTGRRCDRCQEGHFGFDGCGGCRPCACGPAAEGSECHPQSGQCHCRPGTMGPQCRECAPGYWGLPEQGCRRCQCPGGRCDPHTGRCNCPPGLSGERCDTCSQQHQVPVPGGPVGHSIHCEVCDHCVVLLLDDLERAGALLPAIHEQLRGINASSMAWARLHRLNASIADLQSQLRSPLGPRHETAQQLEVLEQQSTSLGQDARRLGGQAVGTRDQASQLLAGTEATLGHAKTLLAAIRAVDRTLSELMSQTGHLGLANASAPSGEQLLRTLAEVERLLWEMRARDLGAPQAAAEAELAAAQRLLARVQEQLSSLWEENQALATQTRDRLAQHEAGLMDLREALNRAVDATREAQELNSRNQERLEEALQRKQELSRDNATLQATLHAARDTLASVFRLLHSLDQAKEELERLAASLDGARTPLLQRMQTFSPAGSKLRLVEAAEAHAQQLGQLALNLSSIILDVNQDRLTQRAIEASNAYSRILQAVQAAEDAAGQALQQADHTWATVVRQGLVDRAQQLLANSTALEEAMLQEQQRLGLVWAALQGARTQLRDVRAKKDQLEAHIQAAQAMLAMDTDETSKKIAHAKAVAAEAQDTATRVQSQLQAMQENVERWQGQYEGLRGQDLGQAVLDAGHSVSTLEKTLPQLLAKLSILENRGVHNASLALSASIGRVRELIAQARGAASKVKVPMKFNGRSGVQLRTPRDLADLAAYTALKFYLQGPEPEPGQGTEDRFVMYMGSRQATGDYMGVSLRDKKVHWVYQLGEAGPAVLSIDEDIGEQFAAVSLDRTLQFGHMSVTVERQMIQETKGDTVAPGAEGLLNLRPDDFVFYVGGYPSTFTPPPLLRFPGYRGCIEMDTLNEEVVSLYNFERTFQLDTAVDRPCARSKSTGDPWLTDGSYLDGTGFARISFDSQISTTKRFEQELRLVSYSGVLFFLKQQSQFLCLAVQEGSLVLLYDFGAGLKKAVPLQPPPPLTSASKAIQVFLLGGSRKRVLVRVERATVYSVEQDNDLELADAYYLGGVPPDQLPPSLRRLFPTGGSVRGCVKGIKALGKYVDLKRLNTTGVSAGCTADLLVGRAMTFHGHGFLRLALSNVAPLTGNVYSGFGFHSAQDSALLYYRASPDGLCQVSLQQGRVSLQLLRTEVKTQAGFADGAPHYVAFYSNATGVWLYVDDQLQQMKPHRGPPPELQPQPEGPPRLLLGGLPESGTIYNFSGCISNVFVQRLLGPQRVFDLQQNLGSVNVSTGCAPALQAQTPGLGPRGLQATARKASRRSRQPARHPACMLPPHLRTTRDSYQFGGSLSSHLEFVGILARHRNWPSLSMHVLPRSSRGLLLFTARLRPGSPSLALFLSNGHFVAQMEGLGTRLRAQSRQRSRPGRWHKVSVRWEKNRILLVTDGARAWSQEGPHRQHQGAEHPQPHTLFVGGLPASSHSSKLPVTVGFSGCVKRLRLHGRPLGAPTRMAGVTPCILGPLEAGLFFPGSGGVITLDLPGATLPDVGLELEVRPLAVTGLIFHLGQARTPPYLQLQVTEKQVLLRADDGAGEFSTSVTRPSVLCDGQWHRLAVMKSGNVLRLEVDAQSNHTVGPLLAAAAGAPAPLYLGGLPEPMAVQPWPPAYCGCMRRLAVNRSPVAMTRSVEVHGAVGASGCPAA

| Target | lysine labeling ratio R10:1 |
| --- | --- |
| UniProt Q15149 (lysine site: K2274) | 2.24 |
| ACTN4 (lysine site: K66) (UniProt O43707) | 4.43 |
| LAMA5 (lysine site: K1227) (UniProt O15230) | 2.71 |
| UniProt P62249 (lysine site: K73) | 3.59 |
| CSF2RA (lysine site: K108) (UniProt P15509) | 0.663 (active) |
| PLPP3 (lysine site: K187) (UniProt O14495) | 2.06 |
